EBI2 antag = EBI2 receptor antagonists, beta-arrestin recruitment, primary screen, cell-based, luminescence, 7a,25-OHC stimulation, uHTS. AID 651636, 2012. 7a,25-OHC stimulated. hit rate 0.81% among 360,000. inhibition, % at 5 µM; in the data active = inhibition above about 38%;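 also: enzyme fragment complementation signal reports receptor beta-arrestin coupling in cells; 0% = agonist plus DMSO wells and 100% = wells without agonist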
Target sequence (P32249 whole entry, looked up, the tested form may be a part): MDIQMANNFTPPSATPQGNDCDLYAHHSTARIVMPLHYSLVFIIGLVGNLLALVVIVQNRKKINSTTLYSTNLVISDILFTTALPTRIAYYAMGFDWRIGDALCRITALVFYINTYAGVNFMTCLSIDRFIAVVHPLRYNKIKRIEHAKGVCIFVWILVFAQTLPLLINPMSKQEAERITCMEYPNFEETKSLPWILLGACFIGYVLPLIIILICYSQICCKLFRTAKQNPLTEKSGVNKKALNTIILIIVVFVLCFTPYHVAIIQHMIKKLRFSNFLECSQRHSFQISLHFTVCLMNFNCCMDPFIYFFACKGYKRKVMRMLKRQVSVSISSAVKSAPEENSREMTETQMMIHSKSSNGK
PfHsp90 set2 = growth inhibition of PfHsp90-expressing yeast, primary screen, antimalarial PfHsp90 inhibitor project, S. cerevisiae, BacTiter-Glo luminescence, single point, set 2. inhibition, % at 9.4 µM. hit rate 0.32% among 310,000. BacTiter-Glo ATP, 48 h; yeast lacking PDR1 and PDR3 efflux regulators;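 active = every replicate shows inhibition above about 80%, whatever the replicate mean, limit read from the data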;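 also: 0% = DMSO neutral controls and 100% = 20 µM radicicol positive controls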
SKKanGAS inh = S. pyogenes SKKanGAS growth inhibitors in kanamycin, primary screen, streptokinase expression inhibitor project, SKKanGAS strain, BacTiter-Glo luminescence. 6 h. inhibition, % at 7.5 µM. hit rate 1.3% among 300,000;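 active = mean replicate score, as percent of positive control median, at least 50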;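 also: strain carries kanamycin resistance gene driven by streptokinase promoter and grows in 40 µg/ml kanamycin; loss of luminescence reflects streptokinase promoter inhibition or plain growth inhibition; 0% = median of DMSO wells and 100% = positive control at its reference dose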
tim10-1 inh = growth inhibitors of tim10-1 mutant yeast, primary screen, luminescence, uHTS; AID 463190, 2010; inhibition, % at 20 µM; S. cerevisiae tim10-1 ts strain growth, BacTiter-Glo, 24 h; hit rate 2.2% among 330,000;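 active = inhibition of at least 40%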;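 also: mutant grown at 25 °C; 0% = DMSO wells with yeast and 100% = wells holding no yeast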
tim23-1 inh = growth inhibitors of tim23-1 mutant yeast, primary screen, luminescence, uHTS; hit rate 1.3% among 330,000; inhibition, % at 20 µM; AID 463212, 2010; S. cerevisiae tim23-1 growth, BacTiter-Glo luminescence, 24 h;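 active = growth inhibition of the mutant yeast at or above 50%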;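 also: temperature-sensitive mutant grown at 25 °C; plate controls were DMSO-treated mutant yeast for no effect and medium wells lacking yeast for full effect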
TIM10 inh = growth inhibitors of isogenic TIM10 control yeast, primary screen, counter-screen for tim10-1 yeast inhibitor project, luminescence, uHTS | S. cerevisiae TIM10 strain growth, BacTiter-Glo luminescence, 24 h | hit rate 1.4% among 330,000 | inhibition, % at 10 µM;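 active = inhibition of 40% or more at the single tested concentration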;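 also: wild-type TIM10 isogenic control strain grown at permissive 25 °C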
tim10-1 conf = growth inhibitors of tim10-1 mutant yeast, confirmation, single concentration, luminescence, S. cerevisiae; shares compounds with tim10-1 inh; S. cerevisiae tim10-1 ts strain growth, BacTiter-Glo, 24 h; inhibition, % at 20 µM; hit rate 56% among 7,400; AID 463213, 2010;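 active = inhibition of yeast growth at or above a set limit in either of two repeat tests at 20 µM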;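 also: tim10-1 mutant grown at permissive 25 °C to find synthetic lethal compounds; 0% = DMSO yeast wells and 100% = medium wells without yeast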
* = called active by the depositor; ? = inconclusive; · = no result shown. This is a sample that favours compounds with a hit; in the whole collection about 4.7% have one here.

SMILES	EBI2 antag	PfHsp90 set2	SKKanGAS inh	tim10-1 inh	tim23-1 inh	TIM10 inh	tim10-1 conf
Cc1ccc(C(C)C)c(OCc2ccc(C(=O)N/N=C/c3ccc(O)c(O)c3)cc2)c1	13.3	5.2	30.8	0.7	9.5	1.3	·
Cc1ccccc1CN1C(=O)/C(=C\c2ccc(C(=O)NCCN3CCOCC3)cc2)Sc2ccccc21	7.7	6.6	14.5	44.7*	25.0	16.7	-7.0
COc1cc(CN2CCCCCC2)cc(OC)c1OC	-15.0	12.1	2.9	-10.4	-3.8	1.4	·
Clc1ccc(Cn2c(-c3cccnc3Cl)nc3ccccc32)cc1	13.4	1.5	3.2	42.6*	30.9	7.2	26.2
N#CCc1c(C#N)c(N)nc(N2CCCC(O)C2)c1C#N (centres undefined)	-8.1	16.8	2.3	0.0	-0.4	2.7	·
O=C(COC(=O)c1ccc([N+](=O)[O-])cc1Cl)Nc1cccnc1Cl	-8.6	-43.7	-2.3	-0.4	0.4	2.7	·
Cc1cc(C)c(C)c(S(=O)(=O)N2CCC(C(=O)Nc3ccc(S(=O)(=O)N4CCOCC4)cc3)CC2)c1C	-6.7	-11.8	10.9	8.2	2.2	7.9	·
N#CC(C#N)=c1ccc2c(c1)NC1(CCCCC1)N=2	5.7	42.4	19.2	46.4*	44.5	28.6	41.8*
Cc1ccc(S(=O)(=O)Nc2ccccc2C(=O)N2CCCCCC2)cc1	-5.3	-4.7	-3.1	3.7	26.9	-0.1	·
C#CCOCCOCCOCCNc1nc(N2CCN(C(=O)CCCCCCCCCCNC(=O)[C@H](CCCCN)n3cc(CCO)nn3)CC2)nc(N2CCN(C(=O)CCCCCCCCCCNC(=O)[C@H](CCCN=C(N)N)n3cc(C[C@@H](C)CC)nn3)CC2)n1	-3.0	25.1	·	42.2*	49.8	6.2	28.2
Cc1[nH]c2ccccc2c1CN1CCC(Cc2ccccc2)CC1	9.5	6.9	-0.5	21.5	22.2	-9.7	·
Cc1c(/C=C/C(=O)c2ccccc2O)cnn1C	3.9	13.7	-1.8	49.6*	39.1	36.6	38.6*
COc1cccc(NC(=O)c2ccccc2-c2ccccc2)c1	-0.2	19.1	6.9	21.1	21.6	17.1	·
O=C(C=Cc1ccccc1Cl)c1ccccc1	7.6	-45.2	·	·	·	·	·
Cc1cccc(-n2nc(C(=O)c3ccco3)cc(-c3nc4ccccc4[nH]3)c2=N)c1	14.1	4.4	?	50.5*	16.7	26.8	25.0
CC1CCN(Cc2nnnn2-c2ccc(Cl)cc2)CC1	-0.2	-2.2	0.0	56.5*	49.5	17.3	36.8*
S=C(Nc1ccccc1)Nc1ccc(OCc2ccc(Cl)cc2Cl)cc1	11.1	15.1	-2.0	48.0*	3.5	21.5	18.8
COc1ccc(/C(N)=N/OC(=O)C2CCCCC2)cc1	5.6	0.2	1.2	50.6*	24.7	34.1	31.4*
COc1cnc(-c2ccccn2)nc1N(C)C	-4.2	17.9	-5.1	-18.4	-4.0	-11.8	·
COc1ccc(Cl)cc1NC(=O)CN1CCC(n2nnc3cc(C)ccc32)CC1	23.1	21.9	?	40.0	31.4	17.4	16.2
Cc1ccc(CNCc2cc3c(C(C)(C)C)nn(-c4ccccc4)c3[nH]c2=O)cc1	5.8	·	-0.8	49.7*	45.7	23.9	38.7*
Cc1ccc(-c2cc(-c3ccccc3)c(C#N)c(N)n2)o1	-4.7	46.8	10.1	50.0*	19.1	6.3	26.9
CCc1nn2c(=O)cc(CSCC(=O)Nc3ccccc3F)nc2s1	0.1	-34.8	-7.0	-3.8	14.9	-1.5	·
Cc1ccc(-c2cc(-c3ccccc3Cl)c(C#N)c(N)n2)o1	16.9	0.7	16.0	40.7*	47.9	34.4	25.1
CC(NC(=O)C12CC3CC(CC(C3)C1)C2)c1ccc2c(c1)OCCO2 (centres undefined)	3.0	·	-0.8	45.1*	24.1	8.1	25.0
SMILES	EBI2 antag	PfHsp90 set2	SKKanGAS inh	tim10-1 inh	tim23-1 inh	TIM10 inh	tim10-1 conf
COc1ccc(C2=NN(C(=O)CSc3nnc(-c4ccccc4F)o3)C(c3ccco3)C2)cc1 (centres undefined)	-9.6	3.2	19.9	47.5*	42.4	26.2	37.5*
CC(=O)c1cc(-c2ccc(F)cc2)n(CCC(=O)Nc2cccc(C)n2)c1C	12.4	-10.1	1.7	30.6	16.4	28.2	·
CCC1CCCCN1CCCCOc1cccc(Cl)c1 (centres undefined)	1.1	-9.3	9.5	-50.4	-9.8	-25.5	·
CC1CCC(NC(=O)CCCn2sc3ccccc3c2=O)CC1 (centres undefined)	18.4	9.6	-0.5	41.1*	38.7	2.0	0.6
COc1ccc(N2CCN(C(=O)c3oc4ccccc4c3C)CC2)cc1	20.7	·	-5.1	25.3	29.3	16.9	·
Nc1nc2c(nnn2C2CC(O)C(CO)O2)c(=O)[nH]1 (centres undefined)	7.6	·	·	·	·	·	·
N/C(=N\OC(=O)c1ccc(F)cc1)c1ccc(Br)cc1	0.6	·	1.0	56.8*	28.7	34.2	46.0*
COc1ccc(C2/C=C\CN(C(=O)OCc3ccccc3)CC(=O)N2Cc2ccc(F)cc2)cc1 (centres undefined)	-6.5	·	6.3	15.9	-2.1	-5.1	·
COC(=O)c1ccc(/C=C/C(=O)c2cccc(OC)c2)cc1	5.6	6.7	17.7	42.1*	35.7	20.4	34.4*
CCOc1cc(/C=C2\C(=O)N(Cc3ccc(C)cc3)C(C)=C2C(=O)OC)ccc1O	12.6	-10.8	3.3	44.1*	46.9	28.1	24.6
COc1ccc(-c2[nH]c(-c3ccc4c(c3)OCO4)nc2-c2ccccc2)cc1	23.8	58.7	25.0	53.8*	48.5	22.1	28.2
Cc1[nH]n(-c2ccc([N+](=O)[O-])cc2)c(=O)c1C=NCCN1CCN(C(=O)c2cccc(F)c2)CC1	3.0	84.3*	23.9	41.6*	37.7	22.7	47.8*
O=C(Cc1ncc(C(F)(F)F)cc1Cl)N1CCN(c2cccc(Cl)c2)CC1	0.4	-2.7	-2.0	42.8*	7.2	0.1	9.2
Cc1onc(-c2ccccc2)c1C(=O)Nc1nnc(-c2ccncc2)s1	-11.1	·	13.8	43.9*	31.1	23.8	39.1*
NC(=O)C1(c2ccccc2)OC1c1ccccc1 (centres undefined)	-2.8	-4.6	5.0	1.3	17.5	-4.2	·
O=C(c1ccc([N+](=O)[O-])s1)N1CCc2ccccc21	1.0	-4.9	7.3	11.9	-0.2	18.7	·
COc1ccc(C2(C(=O)N3CCC(n4nc(-c5ccccc5)oc4=O)CC3)CC2)cc1	10.7	36.3	2.2	41.3*	38.3	14.3	14.8
COc1ccccc1/C=C/C(=O)NNC(=O)c1cccs1	-9.2	-3.3	2.0	1.3	14.1	-4.9	·
C[C@@H]1COc2cccc(N3CCN(Cc4ccccc4F)CC3)c2S(=O)(=O)N1	-5.6	·	·	·	·	·	·
Cc1ccc(S(=O)(=O)N(CCC(=O)O)Cc2ccc(Cl)cc2)cc1	2.6	-25.9	3.9	-0.1	2.4	0.9	·
Cc1ccc(C(=O)Nc2cccc(NC(=O)CN3CCCCC3)c2)cc1	-4.0	8.9	0.6	-6.9	9.8	-1.8	·

Screening data: PubChem BioAssay, several laboratories
